Compounds with a hit are over-represented: about 7% of the library has one in this group of screens.
BAZ2B inh = inhibitors of human BAZ2B bromodomain. AlphaScreen BAZ2B-H3K14Ac peptide displacement. Potency, µM (series often up to 114 µM), inactives show at the top dose activity change, negative = inhibition, usual class: inhibitors. actives 4.4% (n = 360,000); further: potency means the concentration at half of the fitted maximal effect; on the % scale 0 is the no-effect control and ±100 the full control effect; nearly all actives have a fitted effect of over 60% in size
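Protein-peptide AlphaScreen: BAZ2B 50 nM, b-H3K14Ac 50 nM, 1x PBS pH 7.4 + 0.01% Tween-20. Preincubation 30 min RT; cpd 30 min RT (top 110 uM); beads 20 min RT, light-protected.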
HP1b chromo inh = inhibitors of HP1-beta chromodomain binding to methylated histone tails | P83916 | AlphaScreen HP1-beta / biotin-H3K9me3 peptide binding | Potency, µM (top dose mostly 114 µM), inactives show top-dose activity change, negative = inhibition, hits mostly inhibitors | actives 0.56% (n = 390,000) | AID 540317; further: potency means the concentration at half of the fitted maximal effect; nearly all actives have a fitted effect of over 70% in size
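AlphaScreen: HP1-beta (50 nM) preformed 30 min with biotin-H3(1-18)K9me3 peptide (50 nM) in PBS pH 7.4, 0.01% Tween-20. Compound added for 30 min at RT, then streptavidin donor/nickel chelate acceptor beads (10 ug/mL) for 30 min.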
JMJD2A Tudor inh = blocks the human JMJD2A Tudor domain; O75164; AlphaScreen JMJD2A-Tudor / H3K4me3 peptide binding; Potency, µM (titrated, usually from 114 µM), for the others: at the highest dose activity change, negative = inhibition, most hits filed as inhibitors; actives 4.4% (n = 390,000); further: potency means the concentration at half of the fitted maximal effect; on the % scale 0 is the no-effect control and ±100 the full control effect; nearly all actives have a fitted effect of over 50% in size
KAT2A inh = inhibitors of human GCN5L2 histone acetyltransferase. AID 504327. Potency, µM (series often up to 58.9 µM), inactives show at the top dose activity change, negative = inhibition, hits mostly inhibitors. GCN5L2 HAT assay, ThioGlo1 CoA-SH fluorescence. actives 0.21% (n = 390,000). Q92830; further: potency means the concentration at half of the fitted maximal effect; on the % scale 0 is the no-effect control and ±100 the full control effect
Target sequence (Q92830 whole entry, looked up): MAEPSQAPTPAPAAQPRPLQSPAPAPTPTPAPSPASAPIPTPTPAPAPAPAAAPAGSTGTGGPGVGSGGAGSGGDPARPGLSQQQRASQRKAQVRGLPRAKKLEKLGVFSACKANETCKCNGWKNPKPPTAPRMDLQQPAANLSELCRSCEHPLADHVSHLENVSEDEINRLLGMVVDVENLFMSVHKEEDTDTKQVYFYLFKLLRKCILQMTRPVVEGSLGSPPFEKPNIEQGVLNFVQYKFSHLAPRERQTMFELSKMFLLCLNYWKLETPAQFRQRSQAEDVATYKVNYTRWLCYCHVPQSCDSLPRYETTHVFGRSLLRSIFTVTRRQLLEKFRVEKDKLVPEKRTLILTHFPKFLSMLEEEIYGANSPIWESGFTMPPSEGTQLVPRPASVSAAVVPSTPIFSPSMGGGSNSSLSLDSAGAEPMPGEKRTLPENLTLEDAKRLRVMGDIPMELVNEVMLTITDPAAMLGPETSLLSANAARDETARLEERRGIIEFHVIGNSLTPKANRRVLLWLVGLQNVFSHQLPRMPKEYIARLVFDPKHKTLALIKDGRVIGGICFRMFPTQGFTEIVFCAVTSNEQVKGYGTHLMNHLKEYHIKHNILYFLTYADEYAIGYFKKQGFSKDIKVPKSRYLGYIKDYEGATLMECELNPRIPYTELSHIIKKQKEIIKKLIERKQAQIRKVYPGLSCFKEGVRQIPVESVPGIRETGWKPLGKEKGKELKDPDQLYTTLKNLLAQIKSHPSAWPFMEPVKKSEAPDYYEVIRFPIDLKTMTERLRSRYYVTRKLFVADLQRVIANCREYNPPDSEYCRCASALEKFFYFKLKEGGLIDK
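GCN5L2 (20nM final) in 50mM HEPES, 0.1mM EDTA pH 7.5, 0.01% Tween-20 was preincubated 15 min at room temperature with compound, then given ThioGlo1 (50uM), H3(1-25) peptide (75uM) and acetyl-CoA (70uM); CoA-thiol fluorescence (Ex340/Em540) was read at 0 and 20 min.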
PLK1 PBD block = inhibitors of human PLK1 polo-box domain binding; Potency, µM, for the others: max response, negative = inhibition, most hits filed as inhibitors; actives 2.8% (n = 360,000); AID 720504; Plk1 PBD binding of FITC phosphopeptide, fluorescence polarization; further: potency means the concentration at half of the fitted maximal effect; series mostly up to about 57 µM; on the % scale 0 is the no-effect control and ±100 the full control effect; nearly all actives have a fitted effect of over 65% in size
PI5P4K alpha inh = blocks human PI5P4K alpha kinase activity | P48426 | actives 1.2% (n = 330,000) | max response, % | PI5P4Kalpha enzyme, ADP-Glo luminescence, 60 min; active compounds read low; active means max response of -50% or lower; inconclusive means between -30% and -50%; inactive means -30% or higher; further: value at the top dose of about 77 µM; on the % scale 0 is the no-effect control and ±100 the full control effect
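Compounds were pin-transferred onto PI5P4Kalpha and substrate in HEPES pH 7.4 buffer with EGTA, CHAPS and 5% DMSO. ATP (5 microM final) started the reaction, which ran 60 minutes at room temperature before ADP-Glo detection.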
Starred values were filed as active, the others as inactive; ? = inconclusive; nt = no result shown; [ ] = dose if it differs, or a comment. Unless noted, the call rests on the fitted dose curve; in most records, active means well fitted curve in the direction sought with a large enough effect; inconclusive means small, poorly fitted or top-dose-only effect, or another doubt; inactive means no such curve, though single readings can be large; an effect the other way counts as inactive or inconclusive.

SMILES	BAZ2B inh	HP1b chromo inh	JMJD2A Tudor inh	KAT2A inh	PLK1 PBD block	PI5P4K alpha inh
Cc1cc(C)c2c(CC(=O)N(Cc3ccc(Cl)cc3)Cc3ccco3)coc2c1	-30%	34%	-17%	-4%	nt	nt
N#Cc1c(-c2cccnc2)c2c([nH]c1=S)CCCC2	-6%	?	1.4µM*	-12%	12µM*	-95*
Cc1ccc(-n2c(=O)c3c4c(sc3n(CC(=O)C(C)(C)C)c2=O)CCCCC4)cc1C	-15%	-1%	-28%	-4%	nt	nt
COc1ccc(OC)c(C(=O)NC(CC(N)=O)c2ccc(N3CCCCCC3)c([N+](=O)[O-])c2)c1 (stereo not drawn)	50µM*	-6%	?	?	-5%	0
OC(CN1c2ccccc2Sc2ccccc21)Cn1nnc2ccccc21 (stereo not drawn)	-3%	?	?	-6%	-9%	7
COc1ccccc1N1CCN(/N=C\c2cccnc2)CC1	79µM*	17%	?	-13%	-4%	0
Cc1cc2c(s1)c1cnn(Cc3cc(Cl)ccc3F)c(=O)c1n2C	nt	nt	-21%	nt	nt	nt
Cc1ccc(/C=N/n2c(C3CCCCC3)n[nH]c2=S)o1	-37%	?	10µM*	-5%	?	-9
Clc1ccc(Cn2c(/C=C/c3ccco3)nc3ccccc32)cc1	56µM*	?	-26%	-14%	-9%	-78*
C=CCOc1cccc(CNCCCN2CCOCC2)c1	-37%	35%	-4%	-3%	-13%	3
CNc1cncc(-c2ccc(O)cc2C)n1	nt	nt	nt	nt	-5%	3
COC(=O)c1c(-c2cccc(C)c2)csc1NC(=O)C1CCCO1 (stereo not drawn)	-1%	29%	9%	2%	-8%	2
COc1cc(OC)c(OC)cc1/C=C1\CC(C)C/C(=C\c2cc(OC)c(OC)cc2OC)C1=O (stereo not drawn)	11µM*	?	20µM*	-13%	31%	11
CSc1nc(N2CCN(CCO)CC2)c2sc3nc(-c4ccco4)c4c(c3c2n1)CCC4	nt	nt	nt	-4%	nt	nt
COc1cc(NS(=O)(=O)c2ccc(N/C=C\C(=O)c3ccc(C)cc3)cc2)nc(OC)n1	nt	-6%	?	nt	3.4µM*	?
CSc1nnc(NC(=O)c2nc(S(=O)(=O)Cc3ccccc3)ncc2Cl)s1	45µM*	-2%[57 µM]	16µM*	-6%	30µM*	-15
CCCCC(=O)Nc1ccc(N2CCN(c3ccc(F)cc3)CC2)cc1	-4%	1%	-14%	3%	-2%	7
Cc1ccc(S(=O)(=O)N2[C@@H](c3ccc(Cl)cc3)C(C(=O)O)=CC[C@H]2c2ccc(Cl)cc2)cc1	-30%	12%	-19%	-29%	?	1
Cc1cccc(Nc2nc(N)c([N+](=O)[O-])c(NCCO)n2)c1	-5%	45%	-21%	-2%	-9%	-27
CCN(c1cccc(C)c1)S(=O)(=O)c1nnc(NC(=O)c2ccccc2Cl)s1	109%	81%	55%	1%	nt	nt
Cc1nccn1CC(=O)c1ccc(O)c(O)c1	56µM*	20%	20µM*	-1%	21µM*	-7
Cc1ccccc1C1=C/C(=C(\SS/C(C(=O)c2ccc(OCC(=O)O)c(Cl)c2Cl)=C2\C=C(c3ccccc3C)SS2)C(=O)c2ccc(OCC(=O)O)c(Cl)c2Cl)SS1	nt	20µM*	28µM*	nt	17µM*	-98*
Cc1nnsc1Sc1ccccc1	12%	68%	13%	-5%	12µM*	0
CCCSc1ncc(Cl)c(C(=O)Nc2c(C(=O)Nc3ccc(C)cc3)oc3ccccc23)n1	1%	41%	-11%	-4%	nt	nt
O=C1CC(c2ccccc2)CC2=C1C1(CCCCC1)N=C(Nc1nc3ccccc3o1)N2 (stereo not drawn)	nt	nt	-22%	nt	nt	nt
SMILES	BAZ2B inh	HP1b chromo inh	JMJD2A Tudor inh	KAT2A inh	PLK1 PBD block	PI5P4K alpha inh
OCCN1CCN(CC(O)COCCOc2ccc(Br)cc2)CC1 (stereo not drawn)	20%	?	18µM*	4%	11µM*	-22
Oc1ccc(N=C/C=C/c2cccc(Br)c2)cc1-c1nc2ccccc2s1	?	-15%	?	-6%	?	-59*
NNc1ncnc2sc3c(c12)CCC3	18µM*	-2%	22µM*	-5%	-14%	-28
COc1ccc(NS(=O)(=O)c2cccs2)cn1	-10%	44%	-4%	-7%	0%	6
COc1ccccc1N1CCN(/N=C/c2cccc(O)c2)CC1	71µM*	6%	-33%	8%	3%	0
O=C(Cn1cncn1)c1ccccc1Br	0%	25%	-14%	0%	1%	-2
CCCCC(=O)NCc1ccc2c(c1)cc(C)n2C	-6%	8%	-23%	15%	-3%	1
Cc1ccccc1N=C1NC(=O)/C(=C/c2cccnc2)S1	-19%	18%	-24%	-5%	-16%	?
COC(=O)C1CCN(C2=C(NS(=O)(=O)c3ccc(Cl)cc3)C(=O)c3ccccc3C2=O)CC1	11µM*	?	?	-6%	21µM*	1
O=C(CNC(=O)c1ccc(Br)o1)NNC(=O)c1ccccc1O	4%	47%	-8%	-17%	3%	-3
CC1=C(C#N)c2nc(N)c(C#N)c(C)c2/C1=C\c1ccc(-c2ccccc2C(=O)O)o1	13µM*	45µM*	35µM*	?	27µM*	-72*
FC(F)c1nc2ccccc2[nH]1	40µM*	23%	-8%	-6%	-12%	-4
Oc1ccc(/C=N/Nc2ccnc3cc(Cl)ccc23)c(O)c1	-11%	3%	-15%	-29%	-8%	-17
O=C(c1ccc(F)cc1)N1CCC(N2CCOCC2)CC1	?	-54%	7.9µM*	13%	0%	-10
Cc1ccccc1-c1n[nH]c(=S)o1	-35%	39%	?	3%	-10%	-18
CCCCSc1nc2sc3c(c2c(=O)[nH]1)CCC3	3%	3%	-17%	-23%	-12%	nt
